This is a sample that favours compounds with a hit; in the whole collection about 3.1% have one here.
SARS 3CLpro inh = SARS-CoV 3CLpro protease inhibitors, primary screen, biochemical, quenched FRET | recombinant SARS-CoV 3CLpro, quenched FRET peptide cleavage | inhibition, % at 6 µM | Replicase polyprotein 1ab (Severe acute respiratory syndrome coronavirus), P0C6X7 | 0.14% of 290,000 active; in the data active = inhibition above about 12%
Mtb FBA inh = Mtb FBA enzyme inhibitors, primary screen, biochemical, fluorescence, strain H37Rv. inhibition, % at 1 µM. purified M. tuberculosis FBA, fluorescence read-out. 2.3% of 360,000 active. AID 588726, 2011
Target sequence (P9WQA3 whole entry, looked up): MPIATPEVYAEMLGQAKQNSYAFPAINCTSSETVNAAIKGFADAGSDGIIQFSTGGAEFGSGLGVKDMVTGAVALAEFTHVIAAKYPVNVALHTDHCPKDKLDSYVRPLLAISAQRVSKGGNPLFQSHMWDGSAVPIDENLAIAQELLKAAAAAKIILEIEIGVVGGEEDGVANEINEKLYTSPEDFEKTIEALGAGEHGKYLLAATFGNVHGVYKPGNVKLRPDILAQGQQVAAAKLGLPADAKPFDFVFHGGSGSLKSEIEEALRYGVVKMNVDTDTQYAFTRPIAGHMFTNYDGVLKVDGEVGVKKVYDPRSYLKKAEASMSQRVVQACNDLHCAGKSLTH
FadD28 binding = inhibitors of FadD28 bisubstrate probe binding, primary screen, biochemical, fluorescence polarization, single point | Mycobacterium tuberculosis FadD28 fatty-acid-AMP ligase | inhibition, % at 12.5 µM | 0.22% of 360,000 active; in the data active = inhibition above about 8.5%, passing the limit was not always enough
GDH-TPI counter-1 = GDH-TPI coupling enzyme inhibitors, primary screen, artefact control for M. tuberculosis FBA inhibitor project, biochemical, absorbance, full deck; GDH-TPI coupled enzyme counterscreen, NADH absorbance; 1.2% of 360,000 active; inhibition, % at 4.8 µM; in the data active = inhibition above about 30%
Mtb BioA inh = M. tuberculosis BioA enzyme inhibitors, primary screen, biochemical, plate reader, single point, HTS. 7,8-diaminopelargonic acid synthase BioA (Mycobacterium tuberculosis). purified M. tuberculosis BioA enzyme. inhibition, % at 9.99 µM. 0.096% of 360,000 active; in the data active = inhibition above about 40%
Mtb FBA inh conf = M. tuberculosis aldolase blockers, biochemical, fluorescence, strain H37Rv, confirmation | purified M. tuberculosis FBA, fluorescence read-out | inhibition, % at 1 µM | shares compounds with Mtb FBA inh | 78% of 5,600 active
GDH-TPI counter-2 = GDH-TPI coupling enzyme inhibitors, artefact control for M. tuberculosis FBA inhibitor project, biochemical, fluorescence, high throughput; inhibition, % at 1 µM; shares compounds with Mtb FBA inh; 81% of 5,600 active; GDH-TPI coupled enzyme counterscreen; in the data active = inhibition above about 10%
Each line names hits and unclear results; the compound was inactive in the other large screens (follow-up assays come after a bar, where shown); ! = not confirmed by another sample. Cut-off read from the data, not from the text of the source, unless noted: active = inhibition above about 27%; inactive = the rest.

O=[N+]([O-])c1ccc(C=Nc2cccc3ccccc23)s1	Mtb FBA inh 50.2 | Mtb FBA inh conf inactive | GDH-TPI counter-2 inactive
Cc1c(Cc2ccccc2)c(=O)oc2cc(OCc3nn[nH]n3)ccc12	Mtb FBA inh 83 | Mtb FBA inh conf inactive | GDH-TPI counter-2 inactive
Cc1ccc(C2NC(=O)NC3=C2CCc2ccccc23)cc1 (configuration not stated)	Mtb FBA inh 35 (no result: Mtb BioA inh) | Mtb FBA inh conf 61 | GDH-TPI counter-2 55
COc1ccc(S(=O)(=O)NCCc2cn3nc(C)c(C)nc3n2)cc1	Mtb FBA inh 59 | Mtb FBA inh conf inactive | GDH-TPI counter-2 inactive
Cc1cc(C(=O)NCc2ccc(S(N)(=O)=O)cc2)cs1	none
CC(=O)Nc1ccc(-c2cn3cc(C)ccc3n2)cc1	Mtb FBA inh 74 | Mtb FBA inh conf active | GDH-TPI counter-2 145
O=C(CSc1cccc2cccnc12)N1CCCC1	Mtb FBA inh 33 (no result: Mtb BioA inh) | Mtb FBA inh conf 140 | GDH-TPI counter-2 108
O=C(O)CCC(=O)NN1C(=O)c2ccccc2NC1c1ccc(F)cc1 (configuration not stated)	Mtb FBA inh 40 (no result: Mtb BioA inh) | Mtb FBA inh conf 127 | GDH-TPI counter-2 95
Clc1ccc(-c2cn3ccccc3n2)cc1	none
CSc1ccc(/C=C/C(=O)OCC(=O)NC2CCS(=O)(=O)C2)cc1 (configuration not stated)	Mtb FBA inh 64, GDH-TPI counter-1 35 (no result: SARS 3CLpro inh) | Mtb FBA inh conf 37 | GDH-TPI counter-2 24
CCN(CC)C(=O)[C@H]1C[C@H](CC(=O)NCC23CC4CC(CC(C4)C2)C3)C(=O)N2CCc3c([nH]c4cc(-c5ccco5)ccc34)[C@]12C	none (no result: SARS 3CLpro inh)
COc1ccccc1CNC(=O)C[C@@H]1C[C@@H]2c3cc(NC(=O)c4ccc5c(c4)OCO5)ccc3O[C@@H]2[C@H](CO)O1	none (no result: SARS 3CLpro inh, Mtb FBA inh, FadD28 binding, GDH-TPI counter-1)
CSc1ccc(/C=C/C(=O)OCC(=O)NC2CCCCCC2)cc1	Mtb FBA inh 30 (no result: SARS 3CLpro inh) | Mtb FBA inh conf active | GDH-TPI counter-2 196
Cc1ccc(C2N=C(N)Nc3nc(=O)c4ccccc4n32)cc1 (configuration not stated)	Mtb FBA inh 76 (no result: Mtb BioA inh) | Mtb FBA inh conf inactive | GDH-TPI counter-2 inactive
C[C@H](CO)N1C[C@H](C)[C@H](CN(C)S(C)(=O)=O)Oc2ccc(NC(=O)Cc3ccccc3)cc2CC1=O	none (no result: SARS 3CLpro inh, Mtb FBA inh, FadD28 binding, GDH-TPI counter-1)
CN(C)CCCn1c(=S)[nH]c2ccccc2c1=O	none
C[C@H]1CN([C@@H](C)CO)C(=O)c2cc(C#CCC3CCCC3)cnc2O[C@@H]1CN(C)S(=O)(=O)c1cccs1	none (no result: SARS 3CLpro inh, Mtb FBA inh, FadD28 binding, GDH-TPI counter-1)
O=C(N/N=C/C=C/c1ccccc1)c1ccccc1Br	none
COC(=O)[C@]1(CC(C)C)N[C@H](c2ccc(-c3ccc(F)cc3)cc2)[C@@H]2C(=O)N(C)C(=O)[C@@H]21	none (no result: SARS 3CLpro inh)
Cc1ccc(O)c(Nc2c3ccccc3nc3ccccc23)c1	Mtb FBA inh 99 | Mtb FBA inh conf active | GDH-TPI counter-2 active
CN(Cc1cnc2nc(N)nc(N)c2n1)c1ccc(C(=O)N[C@@H](CCC(=O)O)C(=O)O)cc1	Mtb FBA inh 108! (no result: SARS 3CLpro inh) | Mtb FBA inh conf 119 | GDH-TPI counter-2 108
COCC(=O)Nc1ccc2c(c1)[C@H]1C[C@H](CC(=O)NC3CCCCC3)O[C@H](CO)[C@H]1O2	none (no result: SARS 3CLpro inh, Mtb FBA inh, FadD28 binding, GDH-TPI counter-1)
Fc1ccc(/C=C\c2nccc3c2[nH]c2ccccc23)cc1	Mtb FBA inh 74 | Mtb FBA inh conf inactive | GDH-TPI counter-2 20
COc1ccc(Cc2noc(CN3CCCN(Cc4ccc(F)cc4)CC3)n2)cc1OC	Mtb FBA inh 59 (no result: Mtb BioA inh) | Mtb FBA inh conf 58 | GDH-TPI counter-2 40
c1ccc2c(c1)nc(N1CCOCC1)c1c3ccccc3[nH]c21	Mtb FBA inh 31 (no result: Mtb BioA inh) | Mtb FBA inh conf 62 | GDH-TPI counter-2 63
N#Cc1nc(-c2cccc3ccccc23)oc1NCCN1CCCCC1	Mtb FBA inh 70 | Mtb FBA inh conf 195 | GDH-TPI counter-2 188
Cc1ccc(F)cc1-c1nc(NCC2CC2)nc2ccsc12	Mtb FBA inh 46.4 (no result: SARS 3CLpro inh) | Mtb FBA inh conf 70.5 | GDH-TPI counter-2 56.4
O=S(=O)(c1ccccc1)c1nc(-c2ccco2)oc1NCCCN1CCOCC1	none
Cc1ccc(C(=O)CSc2nc(-c3ccccc3)ccc2C#N)cc1	none
CN(C)C(=O)c1ccc(-c2ccc3c(c2)[C@@H]2[C@@H](CCN2Cc2cncnc2)[C@@H](CO)N3)cc1	none (no result: SARS 3CLpro inh, Mtb FBA inh, FadD28 binding, GDH-TPI counter-1)
C[C@@H]1CN([C@H](C)CO)C(=O)c2cc(NC(=O)Cc3ccccc3)ccc2O[C@H]1CN(C)C(=O)Nc1ccc(F)cc1	none (no result: SARS 3CLpro inh, Mtb FBA inh, FadD28 binding, GDH-TPI counter-1)
Clc1ccccc1Nc1nc(NCc2ccccc2)nc2ccsc12	none (no result: SARS 3CLpro inh)
COC(=O)c1c(N)n(-c2cc(OC)cc(OC)c2)c2nc3ccccc3nc12	none (no result: Mtb FBA inh, FadD28 binding, GDH-TPI counter-1, Mtb BioA inh)
O=C(Nc1ccc([N+](=O)[O-])cn1)c1cccnc1	none
COCC(=O)N(Cc1cc2ccc(C)cc2[nH]c1=O)c1ccc(OC)cc1	Mtb FBA inh 62 | Mtb FBA inh conf 139 | GDH-TPI counter-2 128
C[C@H](CO)N1C[C@H](C)[C@@H](CN(C)Cc2ccncc2)OCCCC[C@H](C)Oc2ccc(NC(=O)c3ccccc3)cc2C1=O	none (no result: SARS 3CLpro inh, Mtb FBA inh, FadD28 binding, GDH-TPI counter-1)
COc1ccc(-c2c3c(cc4ncn(Cc5ccccc5)c24)COC3=O)cc1	Mtb FBA inh 63 (no result: SARS 3CLpro inh) | Mtb FBA inh conf 141 | GDH-TPI counter-2 138
Cc1ccc(-c2cc(C(=O)OCC(=O)Nc3cc(C)on3)c3ccccc3n2)c(C)c1	Mtb FBA inh 103 | Mtb FBA inh conf 58 | GDH-TPI counter-2 50
COc1ccc(C2Nc3ccccc3C(=O)N2Cc2ccco2)cc1COc1ccccc1F (configuration not stated)	none (no result: Mtb BioA inh)
O=C(Nc1ccccc1F)C1CCCN(S(=O)(=O)c2ccc(-n3cnnn3)cc2)C1 (configuration not stated)	Mtb FBA inh 85 | Mtb FBA inh conf 119 | GDH-TPI counter-2 87
COCC(=O)Nc1ccc2c(c1)[C@@H]1C[C@H](CC(=O)NCCc3ccccc3)O[C@H](CO)[C@@H]1O2	none (no result: SARS 3CLpro inh, Mtb FBA inh, FadD28 binding, GDH-TPI counter-1)
CCC(=O)N1C[C@@H]2[C@H](c3ccccc31)[C@H](CO)N2Cc1ccccc1Cl	none (no result: SARS 3CLpro inh, Mtb FBA inh, FadD28 binding, GDH-TPI counter-1)
CC1=CC(c2ccccc2)n2nc(NS(=O)(=O)c3ccc(C)cc3)nc2N1 (configuration not stated)	Mtb FBA inh 49 | Mtb FBA inh conf inactive | GDH-TPI counter-2 15
C[C@H](CO)N1C[C@H](C)[C@H](CN(C)C)Oc2cc(C3=CCCC3)ccc2S1(=O)=O	none (no result: SARS 3CLpro inh, Mtb FBA inh, FadD28 binding, GDH-TPI counter-1)
CCN(CC)CCN1C(=O)c2ccccc2NC1c1ccccc1F (configuration not stated)	Mtb FBA inh 68 | Mtb FBA inh conf 169 | GDH-TPI counter-2 88
C[C@H]1CN([C@@H](C)CO)C(=O)c2cc(-c3cccc(C#N)c3)cnc2O[C@@H]1CN(C)Cc1ccccc1	none (no result: SARS 3CLpro inh, Mtb FBA inh, FadD28 binding, GDH-TPI counter-1)
c1ccc(N2N=C(c3cccs3)CC2c2ccco2)cc1 (configuration not stated)	Mtb FBA inh 78 | Mtb FBA inh conf inactive | GDH-TPI counter-2 10
CCCOc1c(Br)cc(C2C3=C(CCCC3=O)N(CC)C3=C2C(=O)CCC3)cc1OC	Mtb FBA inh 31 (no result: Mtb BioA inh) | Mtb FBA inh conf 30 | GDH-TPI counter-2 35
